{"source": "the supplement of paper PMC6555819", "data": [{"test_system": "RARg:RXRa (NR concentration 270 nM, RXRa partner concentration 90 nM)", "assay": "PBM binding z-score (relative to random genomic background probes); higher = stronger binding; sequences stand for … in GC…GCGATTGACAGCGTAGAATGAAGG", "in_short": "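Probes were double-stranded and carried 34-nt variable regions with direct-repeat seeds, single-nucleotide variants, half-site ablations and random human genomic background sequences, printed on custom Agilent 4×180K protein-binding microarrays. Arrays were incubated 1 h with ligand-free nuclear receptor dimers in PBS pH 7.4, 2% milk, 0.02% Triton X-100, 1 mM DTT, 0.2 mg/mL BSA and 0.4 mg/ml salmon testes DNA. Antibodies against each partner (one per run) detected binding, and scanned fluorescence was regression-normalized. Binding z-scores use the random background probes as reference.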", "values": [{"sequence": "TCTTGTACATCAAAGGTTAAGAAAGCCGAAGCCT", "PBM binding z-score": 1.84}, {"sequence": "AGTAGCAGGCCAAGTTTGGGTCACTCAAACAAAG", "PBM binding z-score": 2.3}, {"sequence": "GCAGTCAGGTGAAACGCAGGTAACTCAGGGTGGC", "PBM binding z-score": 0.634}, {"sequence": "ATATGTAGGTTATCGGGTCAATCAGTTTGCGCAT", "PBM binding z-score": 3.59}, {"sequence": "CAAACTAGGTCAAGAGGTCAACGTCCGCTTCCCG", "PBM binding z-score": 7.92}, {"sequence": "GCGACTGCGGCAAAGCAGGTTACCATAAGGTTGG", "PBM binding z-score": -0.183}, {"sequence": "TCTAGCAGGCCAGAGGGTCACTTAAGAGGTACGG", "PBM binding z-score": 2.39}, {"sequence": "CCTACTGGGCCACGAAATGTCATTGATTCAGTGA", "PBM binding z-score": 0.2}, {"sequence": "TCGAGTAGGTTACCAATGGGTCATTCAGCTTTCT", "PBM binding z-score": 3.58}, {"sequence": "GGAACGTGGGCAAGTTGATAGCAGAGTTTGATGG", "PBM binding z-score": -0.487}, {"sequence": "ATCTCTAGGTAAAGTTAAGTGAAAGATCGATAGA", "PBM binding z-score": 0.48}, {"sequence": "CCTACTGAGCCAAGGTCATTGATCAGTCAAAGCA", "PBM binding z-score": 3.7}, {"sequence": "CATGCTAGGTCATGGTCAGCTAATCTACAGTATG", "PBM binding z-score": 3.95}, {"sequence": "GCAGACAGGTGAAACGCAGGTTACTCAGGGTGGC", "PBM binding z-score": 2.09}, {"sequence": "CAAACTAGATCAAGAGGTCAAAGTCCGCTTCCCG", "PBM binding z-score": 4.84}, {"sequence": "TCTCGGAGGACACGAAAGGACAGAGCTCGACATC", "PBM binding z-score": 1.33}, {"sequence": "ATATGTAGGTTAGCTGGGGTCATTCAAACTAGGC", "PBM binding z-score": 4.22}, {"sequence": "GGAACGAGGGCATTCGTGTTGATAGCATGGCGAT", "PBM binding z-score": 0.848}]}]}
